Data reported in the supplement of paper PMC13380429.

Tested on: Vero E6 infected with SARS-CoV-2
Experiment: inhibition of SARS-CoV-2 cytopathic effect; higher = more antiviral protection, active = above 15
Details: 48 h

Measured: inhibition of SARS-CoV-2 cytopathic effect

Cc1oc(-c2ccccc2)nc1CCOc1ccc(CC2SC(=O)NC2=O)c2sccc12 (stereo not given) [edaglitazone]
inactive: 1 nM 0.32% | 8.33 nM 0.98% | 100 nM 0.63% | 833.33 nM 1.32% | 10000 nM 2.31%

Cc1cc(C)c2c(c1)[C@@H](N(Cc1cc(C(F)(F)F)cc(C(F)(F)F)c1)c1nnn(C)n1)CCCN2C[C@H]1CC[C@H](C(=O)O)CC1 [evacetrapib]
inactive: 1 nM 2.13% | 8.33 nM -0.17% | 100 nM -3.28% | 833.33 nM -0.14% | 10000 nM 3.85%

NC1CCN(c2cccc(Cl)n2)CC1
inactive: 1 nM 0.72% | 8.33 nM -1.55% | 100 nM -4.6% | 833.33 nM -0.29% | 10000 nM -3.39%

C=C1C[C@]23C[C@@]1(O)CC[C@H]2[C@@]12C=C[C@H](O)[C@@](C)(C(=O)O1)[C@H]2[C@@H]3C(=O)O
inactive: 1 nM 0.13% | 8.33 nM 0.82% | 100 nM 1.4% | 833.33 nM 2.17% | 10000 nM -0.14%

O=c1c(O)c(-c2ccc(O)c(O)c2)oc2cc(O)cc(O)c12 [quercetin]
inactive: 1 nM 1.33% | 8.33 nM 0.85% | 100 nM 0.21% | 833.33 nM 1.78% | 10000 nM 3.03%

O=NO [sodium-nitrite]
inactive: 1 nM 1.28% | 8.33 nM -0.03% | 100 nM 3.46% | 833.33 nM 3.43% | 10000 nM 0.91%

O=C1NC(=O)[C@@H](c2cn3c4c(cccc24)CCC3)[C@@H]1c1c[nH]c2ccccc12 [tivantinib]
inactive: 1 nM -0.36% | 8.33 nM -0.11% | 100 nM -2.57% | 833.33 nM -1.94% | 10000 nM 2.92%
